The record followed here is article PMC7862700, “An all-to-all approach to the identification of sequence-specific readers for epigenetic DNA modifications on cytosine”.

Holding throughout (experiment): DAPPL (digital affinity profiling via proximity ligation, sequencing); 10 mM Tris-HCl pH 7.5, 50 mM NaCl, 1 mM DTT, 4% glycerol, room temperature, 30 min; GST-TFs on glutathione beads, 16-mer random dsDNA library, 0.1% formaldehyde crosslink after washing; high values mean tight binding
For one experiment, the target named is T1, FEV (Homo sapiens, UniProt Q99581 1-238).
T1 sequence: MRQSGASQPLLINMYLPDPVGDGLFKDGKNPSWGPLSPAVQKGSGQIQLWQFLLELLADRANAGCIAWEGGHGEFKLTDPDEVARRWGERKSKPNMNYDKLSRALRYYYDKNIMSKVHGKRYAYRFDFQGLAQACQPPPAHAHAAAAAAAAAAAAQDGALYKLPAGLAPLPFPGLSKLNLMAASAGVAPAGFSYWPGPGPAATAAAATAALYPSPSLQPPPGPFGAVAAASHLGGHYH
Particulars: protein: recombinant; tags: N-terminal GST; dsDNA, one strand shown. The method in brief: (§1)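 Binding signal is given per hexamer as its read frequency for a factor divided by its frequency in the tag-only sample. GST-fused human transcription factors were expressed in yeast, captured on glutathione beads, barcoded with DNA and pooled with that sample, then incubated with 200 nmole of a 16-mer random double-stranded DNA library in Tris/NaCl/DTT/glycerol buffer for 30 min at room temperature. The pools were then washed, crosslinked, proximity-ligated, amplified by PCR and sequenced on an Illumina NextSeq500.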

The target in another experiment is ETV5 (Homo sapiens, UniProt P41161 1-510). Particulars: protein: recombinant; tags: N-terminal GST; dsDNA, one strand shown. In short, it runs like this:
as §1

Another experiment deals with HSF1 (Homo sapiens, UniProt Q00613 1-529). Particulars: protein: recombinant; tags: N-terminal GST; chain copies: 3; dsDNA, one strand shown. In short, it runs like this:
as §1

In a further experiment the target is T2, SPIC (Homo sapiens, UniProt Q8N5J4 1-248).
T2 sequence: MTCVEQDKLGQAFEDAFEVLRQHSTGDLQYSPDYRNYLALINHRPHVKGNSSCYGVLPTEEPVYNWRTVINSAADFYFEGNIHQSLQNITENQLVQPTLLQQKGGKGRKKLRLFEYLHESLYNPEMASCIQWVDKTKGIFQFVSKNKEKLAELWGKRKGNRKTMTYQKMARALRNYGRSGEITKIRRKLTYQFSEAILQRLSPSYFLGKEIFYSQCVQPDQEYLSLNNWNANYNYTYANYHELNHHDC
Particulars: protein: recombinant; tags: N-terminal GST; dsDNA, one strand shown. The method in brief:
as §1

The target of another experiment is ELF4 (Homo sapiens, UniProt Q99607 1-663). Particulars: protein: recombinant; tags: N-terminal GST; dsDNA, one strand shown. The method in brief:
as §1

Another experiment has as its target T3, ELK4 (Homo sapiens, UniProt P28324-2 1-405).
T3 sequence: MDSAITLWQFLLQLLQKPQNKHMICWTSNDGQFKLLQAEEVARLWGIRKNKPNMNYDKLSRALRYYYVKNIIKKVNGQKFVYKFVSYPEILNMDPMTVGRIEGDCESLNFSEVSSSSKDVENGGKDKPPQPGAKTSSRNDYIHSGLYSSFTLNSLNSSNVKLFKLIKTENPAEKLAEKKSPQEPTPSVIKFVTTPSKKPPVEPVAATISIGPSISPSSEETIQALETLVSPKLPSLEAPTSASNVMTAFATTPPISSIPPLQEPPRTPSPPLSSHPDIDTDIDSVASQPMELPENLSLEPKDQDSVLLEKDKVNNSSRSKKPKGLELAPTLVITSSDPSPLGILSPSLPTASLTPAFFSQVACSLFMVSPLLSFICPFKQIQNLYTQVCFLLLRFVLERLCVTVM
Particulars: protein: recombinant; tags: N-terminal GST; dsDNA, one strand shown. In short, it runs like this: as §1

The target in another experiment is T4, ETV2 (Homo sapiens, UniProt O00321 1-342).
T4 sequence: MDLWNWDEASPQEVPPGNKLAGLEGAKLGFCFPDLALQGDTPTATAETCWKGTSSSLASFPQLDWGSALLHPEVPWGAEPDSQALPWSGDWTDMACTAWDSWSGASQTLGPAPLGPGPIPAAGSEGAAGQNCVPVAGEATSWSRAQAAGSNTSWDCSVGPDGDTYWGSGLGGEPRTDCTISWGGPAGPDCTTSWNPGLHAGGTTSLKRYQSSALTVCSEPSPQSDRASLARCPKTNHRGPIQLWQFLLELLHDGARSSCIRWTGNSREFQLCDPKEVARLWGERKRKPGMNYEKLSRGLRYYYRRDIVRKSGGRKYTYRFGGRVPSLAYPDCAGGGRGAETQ
Particulars: protein: recombinant; tags: N-terminal GST; dsDNA, one strand shown. In short, it runs like this: as §1

For a further experiment, the target named is T5, ELF3 (Homo sapiens, UniProt P78545 1-371).
T5 sequence: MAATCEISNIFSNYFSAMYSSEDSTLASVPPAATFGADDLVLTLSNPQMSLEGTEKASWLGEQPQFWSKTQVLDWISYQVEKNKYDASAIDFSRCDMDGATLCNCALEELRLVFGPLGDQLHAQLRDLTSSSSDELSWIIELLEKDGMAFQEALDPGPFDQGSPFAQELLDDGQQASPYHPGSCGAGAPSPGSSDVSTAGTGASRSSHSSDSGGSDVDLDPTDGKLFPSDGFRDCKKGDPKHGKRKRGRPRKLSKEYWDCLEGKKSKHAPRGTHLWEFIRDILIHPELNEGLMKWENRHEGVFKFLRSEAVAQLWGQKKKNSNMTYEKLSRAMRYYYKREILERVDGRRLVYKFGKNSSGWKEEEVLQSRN
Particulars: protein: recombinant; tags: N-terminal GST; dsDNA, one strand shown. The method in brief:
as §1

The next experiment has as its target CRX (Homo sapiens, UniProt O43186 1-299). Particulars: protein: recombinant; tags: N-terminal GST; dsDNA, one strand shown. In short, it runs like this:
as §1

Another experiment addresses ETV1 (Homo sapiens, UniProt P50549 1-477). Particulars: protein: recombinant; tags: N-terminal GST; dsDNA, one strand shown. The method in brief:
as §1

The next experiment addresses T6, ERF (Homo sapiens, UniProt P50548 1-548).
T6 sequence: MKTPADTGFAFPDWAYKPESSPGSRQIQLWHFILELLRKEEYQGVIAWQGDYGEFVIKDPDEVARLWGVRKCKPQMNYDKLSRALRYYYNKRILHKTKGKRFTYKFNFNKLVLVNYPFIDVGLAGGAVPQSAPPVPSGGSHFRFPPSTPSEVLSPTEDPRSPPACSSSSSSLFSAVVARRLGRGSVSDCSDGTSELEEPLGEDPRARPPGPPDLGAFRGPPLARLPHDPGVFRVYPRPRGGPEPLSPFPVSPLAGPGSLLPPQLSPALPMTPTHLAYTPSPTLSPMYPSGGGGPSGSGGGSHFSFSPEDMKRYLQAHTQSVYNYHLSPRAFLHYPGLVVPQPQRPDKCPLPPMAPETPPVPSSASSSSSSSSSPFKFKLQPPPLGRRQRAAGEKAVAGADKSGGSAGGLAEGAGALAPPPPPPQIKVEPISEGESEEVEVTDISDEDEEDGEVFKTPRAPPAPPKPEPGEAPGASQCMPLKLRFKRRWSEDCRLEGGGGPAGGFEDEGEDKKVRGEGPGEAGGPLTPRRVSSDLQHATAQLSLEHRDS
Particulars: protein: recombinant; tags: N-terminal GST; dsDNA, one strand shown. The method in brief: as §1

For the next experiment, the target named is T7, ETV3L (Homo sapiens, UniProt Q6ZN32 1-361).
T7 sequence: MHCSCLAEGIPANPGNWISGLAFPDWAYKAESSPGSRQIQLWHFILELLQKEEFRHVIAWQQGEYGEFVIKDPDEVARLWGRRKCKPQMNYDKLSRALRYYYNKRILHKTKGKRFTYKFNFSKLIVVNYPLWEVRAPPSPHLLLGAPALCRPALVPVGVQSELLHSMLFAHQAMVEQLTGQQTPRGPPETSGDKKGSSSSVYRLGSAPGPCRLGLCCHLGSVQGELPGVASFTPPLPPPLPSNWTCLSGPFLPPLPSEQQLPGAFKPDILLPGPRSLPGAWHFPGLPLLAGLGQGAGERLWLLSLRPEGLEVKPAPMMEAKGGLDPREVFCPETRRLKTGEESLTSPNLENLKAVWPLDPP
Particulars: protein: recombinant; tags: N-terminal GST; dsDNA, one strand shown. The method in brief: as §1

Another experiment addresses T8, ETS2 (Homo sapiens, UniProt P15036 1-469).
T8 sequence: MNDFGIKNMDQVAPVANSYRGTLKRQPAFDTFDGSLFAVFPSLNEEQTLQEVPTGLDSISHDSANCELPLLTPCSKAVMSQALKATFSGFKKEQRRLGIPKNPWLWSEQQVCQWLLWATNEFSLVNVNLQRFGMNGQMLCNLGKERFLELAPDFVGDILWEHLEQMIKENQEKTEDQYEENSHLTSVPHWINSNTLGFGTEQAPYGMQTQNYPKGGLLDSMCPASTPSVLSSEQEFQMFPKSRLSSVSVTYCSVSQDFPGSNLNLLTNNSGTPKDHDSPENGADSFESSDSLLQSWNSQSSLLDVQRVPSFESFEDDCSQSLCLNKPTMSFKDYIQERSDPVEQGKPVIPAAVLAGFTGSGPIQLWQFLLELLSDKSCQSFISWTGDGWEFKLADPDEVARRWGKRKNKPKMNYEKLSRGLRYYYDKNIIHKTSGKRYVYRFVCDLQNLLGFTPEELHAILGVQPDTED
Particulars: protein: recombinant; tags: N-terminal GST; dsDNA, one strand shown. The method in brief:
as §1

The next experiment concerns the target T9, SPDEF (Homo sapiens, UniProt O95238 1-335).
T9 sequence: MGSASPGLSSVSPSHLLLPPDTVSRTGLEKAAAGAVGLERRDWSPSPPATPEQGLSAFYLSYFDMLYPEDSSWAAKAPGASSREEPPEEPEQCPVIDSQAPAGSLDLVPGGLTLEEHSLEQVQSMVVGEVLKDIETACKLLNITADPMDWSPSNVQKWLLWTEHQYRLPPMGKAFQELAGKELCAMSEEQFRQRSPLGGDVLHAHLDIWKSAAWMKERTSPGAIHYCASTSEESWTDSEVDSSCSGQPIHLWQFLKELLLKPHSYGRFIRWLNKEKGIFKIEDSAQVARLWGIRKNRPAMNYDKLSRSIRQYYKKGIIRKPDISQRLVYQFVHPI
Particulars: protein: recombinant; tags: N-terminal GST; dsDNA, one strand shown. In short, it runs like this:
as §1

A further experiment deals with T10, ETV7 (Homo sapiens, UniProt Q9Y603 1-341).
T10 sequence: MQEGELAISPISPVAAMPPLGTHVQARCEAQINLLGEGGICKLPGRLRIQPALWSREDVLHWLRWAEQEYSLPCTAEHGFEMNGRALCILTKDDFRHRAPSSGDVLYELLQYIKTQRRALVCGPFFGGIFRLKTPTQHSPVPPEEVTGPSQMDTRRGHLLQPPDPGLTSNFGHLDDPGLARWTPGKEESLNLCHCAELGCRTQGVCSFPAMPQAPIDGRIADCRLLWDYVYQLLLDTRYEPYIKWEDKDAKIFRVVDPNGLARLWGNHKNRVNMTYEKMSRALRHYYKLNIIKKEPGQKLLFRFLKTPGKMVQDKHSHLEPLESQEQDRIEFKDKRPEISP
Particulars: protein: recombinant; tags: N-terminal GST; dsDNA, one strand shown. In short, it runs like this: as §1

A further experiment concerns the target T11, ELF5 (Homo sapiens, UniProt Q9UKW6-2 1-255).
T11 sequence: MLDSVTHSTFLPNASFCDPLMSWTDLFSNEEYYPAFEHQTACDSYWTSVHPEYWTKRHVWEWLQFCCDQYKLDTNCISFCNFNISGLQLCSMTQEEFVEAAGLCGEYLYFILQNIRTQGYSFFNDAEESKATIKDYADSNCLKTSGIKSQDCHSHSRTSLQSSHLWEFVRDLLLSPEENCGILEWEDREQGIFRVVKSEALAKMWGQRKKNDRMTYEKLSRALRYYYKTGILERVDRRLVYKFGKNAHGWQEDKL
Particulars: protein: recombinant; tags: N-terminal GST; dsDNA, one strand shown. In short, it runs like this:
as §1

Another experiment deals with T12, ETV3 (Homo sapiens, UniProt P41162-2 1-143).
T12 sequence: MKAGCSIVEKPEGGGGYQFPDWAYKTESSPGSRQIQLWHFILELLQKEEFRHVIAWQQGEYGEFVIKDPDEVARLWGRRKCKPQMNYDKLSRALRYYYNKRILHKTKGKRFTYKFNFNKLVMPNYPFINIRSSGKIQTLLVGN
Particulars: protein: recombinant; tags: N-terminal GST; dsDNA, one strand shown. The method in brief:
as §1

The target of a further experiment is ETV6 (Homo sapiens, UniProt P41212 1-452). Particulars: protein: recombinant; tags: N-terminal GST; dsDNA, one strand shown. In short, it runs like this: as §1
ETV6, sequence (P41212 whole entry): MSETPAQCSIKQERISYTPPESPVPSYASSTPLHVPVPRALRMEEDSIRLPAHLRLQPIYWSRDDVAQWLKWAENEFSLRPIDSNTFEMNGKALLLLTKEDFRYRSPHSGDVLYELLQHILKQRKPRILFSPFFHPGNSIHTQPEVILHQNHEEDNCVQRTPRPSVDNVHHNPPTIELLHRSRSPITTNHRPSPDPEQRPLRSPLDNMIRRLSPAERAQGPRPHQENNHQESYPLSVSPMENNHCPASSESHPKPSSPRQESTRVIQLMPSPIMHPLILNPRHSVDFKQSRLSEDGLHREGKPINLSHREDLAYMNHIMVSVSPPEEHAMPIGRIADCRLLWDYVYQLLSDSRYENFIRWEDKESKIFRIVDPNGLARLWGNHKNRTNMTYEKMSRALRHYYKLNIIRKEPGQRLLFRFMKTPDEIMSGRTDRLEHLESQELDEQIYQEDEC

HSF1, sequence (Q00613 whole entry): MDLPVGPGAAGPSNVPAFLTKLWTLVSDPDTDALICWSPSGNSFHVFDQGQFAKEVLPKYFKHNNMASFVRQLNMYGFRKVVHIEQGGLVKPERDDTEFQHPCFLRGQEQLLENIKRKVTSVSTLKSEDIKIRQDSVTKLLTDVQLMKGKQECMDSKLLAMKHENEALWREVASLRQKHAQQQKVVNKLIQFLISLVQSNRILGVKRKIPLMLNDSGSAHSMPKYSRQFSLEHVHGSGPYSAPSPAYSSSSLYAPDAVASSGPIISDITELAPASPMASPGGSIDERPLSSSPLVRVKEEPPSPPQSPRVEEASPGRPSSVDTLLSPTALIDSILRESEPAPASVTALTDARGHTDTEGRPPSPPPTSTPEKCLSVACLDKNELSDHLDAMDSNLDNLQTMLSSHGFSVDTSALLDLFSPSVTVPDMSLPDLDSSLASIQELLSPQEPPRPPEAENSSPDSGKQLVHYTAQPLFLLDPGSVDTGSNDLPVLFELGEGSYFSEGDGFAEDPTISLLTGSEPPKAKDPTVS
ELF4, sequence (Q99607 whole entry): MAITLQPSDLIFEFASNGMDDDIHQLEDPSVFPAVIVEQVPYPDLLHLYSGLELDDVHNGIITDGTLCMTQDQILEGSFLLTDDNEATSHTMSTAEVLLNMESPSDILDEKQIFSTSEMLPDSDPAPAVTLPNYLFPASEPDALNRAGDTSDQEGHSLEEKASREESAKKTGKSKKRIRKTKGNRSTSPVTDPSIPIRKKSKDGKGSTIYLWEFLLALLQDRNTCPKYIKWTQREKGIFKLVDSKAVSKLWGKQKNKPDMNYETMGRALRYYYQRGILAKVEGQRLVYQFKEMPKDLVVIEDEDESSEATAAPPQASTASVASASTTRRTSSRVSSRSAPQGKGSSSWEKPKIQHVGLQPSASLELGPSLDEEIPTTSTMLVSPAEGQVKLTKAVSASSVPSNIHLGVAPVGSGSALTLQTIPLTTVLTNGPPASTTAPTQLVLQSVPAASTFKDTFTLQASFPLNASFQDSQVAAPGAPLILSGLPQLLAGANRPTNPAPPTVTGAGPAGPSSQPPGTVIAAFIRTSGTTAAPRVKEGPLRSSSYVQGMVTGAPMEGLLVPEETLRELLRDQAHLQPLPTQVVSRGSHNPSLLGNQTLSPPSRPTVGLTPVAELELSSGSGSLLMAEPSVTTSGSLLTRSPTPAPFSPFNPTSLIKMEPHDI
ETV1, sequence (P50549 whole entry): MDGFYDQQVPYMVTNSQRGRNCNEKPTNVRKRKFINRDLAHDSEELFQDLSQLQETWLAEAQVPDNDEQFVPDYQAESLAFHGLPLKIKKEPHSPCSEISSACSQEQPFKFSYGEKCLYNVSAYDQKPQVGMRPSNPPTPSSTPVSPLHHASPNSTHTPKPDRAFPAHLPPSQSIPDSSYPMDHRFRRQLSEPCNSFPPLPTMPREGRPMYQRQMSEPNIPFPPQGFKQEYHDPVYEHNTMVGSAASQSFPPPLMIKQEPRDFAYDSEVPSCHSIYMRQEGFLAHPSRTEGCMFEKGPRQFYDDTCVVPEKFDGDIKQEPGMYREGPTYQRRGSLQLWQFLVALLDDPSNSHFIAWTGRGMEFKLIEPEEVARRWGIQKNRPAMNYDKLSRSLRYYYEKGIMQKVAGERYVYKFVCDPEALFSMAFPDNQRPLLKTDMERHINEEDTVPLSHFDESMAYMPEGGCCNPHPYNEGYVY
ETV5, sequence (P41161 whole entry): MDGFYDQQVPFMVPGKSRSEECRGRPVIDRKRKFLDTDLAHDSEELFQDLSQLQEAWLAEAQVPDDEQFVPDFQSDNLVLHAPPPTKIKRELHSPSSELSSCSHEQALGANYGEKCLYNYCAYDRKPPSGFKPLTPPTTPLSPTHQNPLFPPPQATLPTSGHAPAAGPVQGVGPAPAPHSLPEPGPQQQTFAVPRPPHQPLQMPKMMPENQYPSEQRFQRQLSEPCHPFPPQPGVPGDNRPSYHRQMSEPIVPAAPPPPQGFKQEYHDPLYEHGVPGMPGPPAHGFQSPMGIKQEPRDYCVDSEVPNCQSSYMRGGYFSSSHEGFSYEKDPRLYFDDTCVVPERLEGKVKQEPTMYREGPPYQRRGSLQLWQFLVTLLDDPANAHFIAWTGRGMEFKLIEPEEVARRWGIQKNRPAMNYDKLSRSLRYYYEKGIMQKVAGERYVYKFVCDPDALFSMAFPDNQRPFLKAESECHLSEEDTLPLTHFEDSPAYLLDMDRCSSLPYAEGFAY
CRX, sequence (O43186 whole entry): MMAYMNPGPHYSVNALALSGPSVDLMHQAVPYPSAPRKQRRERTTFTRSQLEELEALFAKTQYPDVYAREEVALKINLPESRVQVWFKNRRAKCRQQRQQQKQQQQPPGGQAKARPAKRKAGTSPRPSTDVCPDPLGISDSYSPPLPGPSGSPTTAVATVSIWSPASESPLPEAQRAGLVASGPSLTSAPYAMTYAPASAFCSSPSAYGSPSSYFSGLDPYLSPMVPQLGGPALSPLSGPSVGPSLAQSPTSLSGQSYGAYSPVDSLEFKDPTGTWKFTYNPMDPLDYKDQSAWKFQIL

TTGTCT: the binding signal in the experiment with FEV was 1.24 fold enrichment (6-mer frequency, TF over GST control); with ETV5 it was 1.29 fold enrichment (6-mer frequency, TF over GST control); with HSF1, 1.14 fold enrichment (6-mer frequency, TF over GST control); with SPIC, 1.3 fold enrichment (6-mer frequency, TF over GST control); with ELF4, 1.18 fold enrichment (6-mer frequency, TF over GST control); in the experiment with ELK4 it was 1.22 fold enrichment (6-mer frequency, TF over GST control). Besides, the binding signal was 1.27 fold enrichment (6-mer frequency, TF over GST control) with ETV2; 1.34 fold enrichment (6-mer frequency, TF over GST control) in the experiment with ELF3; 1.15 fold enrichment (6-mer frequency, TF over GST control) with CRX; 1.2 fold enrichment (6-mer frequency, TF over GST control) with ETV1; 1.16 fold enrichment (6-mer frequency, TF over GST control) with ERF; 1.18 fold enrichment (6-mer frequency, TF over GST control) in the experiment with ETV3L. The binding signal was 1.22 fold enrichment (6-mer frequency, TF over GST control) with ETS2; 1.22 fold enrichment (6-mer frequency, TF over GST control) with SPDEF; 1.33 fold enrichment (6-mer frequency, TF over GST control) with ETV7; 1.26 fold enrichment (6-mer frequency, TF over GST control) in the experiment with ELF5; 1.23 fold enrichment (6-mer frequency, TF over GST control) in the experiment with ETV3; 1.13 fold enrichment (6-mer frequency, TF over GST control) in the experiment with ETV6.
